Out of some 52,000 compounds screened, about 4,300 (8.3%) were called active. The list comes from a sample in which actives are over-represented; it also holds similar structures and randomly drawn compounds. Unmarked numbers belong to inactive results. Cut-off read from the data, not from the text of the source: active = survival mostly below about 52% (no sharp cut-off); inactive = mostly above about 56%.
test system: DeltatarO mutant; experiment: S. aureus survival, RN4220 and DeltatarO strains – OD600, teichoic acid synthesis inhibitors, primary screen (AID 463173); details: S. aureus RN4220 wild type/DeltatarO growth, OD600, 18 h, hits give low values, screened at 18.75 µg/mL (by protocol)

Structure (SMILES) | survival
CC1=C(C(=O)NCc2cccc(F)c2)C2(CCCCCC2)OC1=O | 55%
COc1cccc(N2CCN(Cc3cc(=O)oc4cc(C)ccc34)CC2)c1 | 70%
Cc1cc(C)c(NC(=O)CN2C(=O)C3(SCC(=O)N3c3ccc(F)cc3)c3ccccc32)c(C)c1 (centres undefined) | 74%
O=C(NCc1ccc(Cl)cc1)C(=O)NCC(c1cccnc1)N1CCN(c2ccccc2)CC1 (centres undefined) | 47%
COc1ccc(C2CC(=O)c3c([nH]c(C(=O)OCCOc4ccccc4)c3C)C2)cc1OC (centres undefined) | 99%
CCc1nc2sc3c(N4CCC(C)CC4)ncnc3c2c2c1CCCC2 | 134%
Cc1ccc(Nc2c(-c3ccc(N4CCOCC4)cc3)nc3ncccn23)cc1C | 88%
O=C(NC1CC(=O)N(c2ccc(Cl)cc2)C1)c1cccs1 (centres undefined) | 71%
Cc1ccn2c(Nc3ccccc3C)c(-c3ccc(N4CCOCC4)cc3)nc2c1 | 89%
Nc1nc(OC(C(F)(F)F)C(F)(F)F)nc(OC(C(F)(F)F)C(F)(F)F)n1 | 13% (active)
Cn1c(=O)c2c(nc(N3CCOCC3)n2Cc2ccccc2F)n(C)c1=O | 71%
CCOC(=O)c1cnn(-c2cccc(Cl)c2)c1C1CCN(C(=O)OC(C)(C)C)CC1 | 55% (active)
O=C(Oc1cccc2cccnc12)c1ccccc1 | 2% (active)
COc1ccc(-c2noc(CSc3nc4ccc(C)cc4[nH]3)n2)cc1 | 39% (active)
COc1ccc(CNC(=O)CCc2nnc3n(C)c(=O)c4sccc4n23)cc1 | 180%
Cc1ccc(SCC(=O)Nc2ccc(O)c(-c3nc4cc(C)ccc4o3)c2)cc1 | 64%
Cc1ccc(Cl)cc1NC(=O)c1oc2ccc(S(=O)(=O)N3CCCCCC3)cc2c1C | 93%
CCc1ccccc1NC(=O)Cn1nnc(C(=O)NCc2ccccc2Cl)c1N | 20% (active)
COc1cc(NC(=O)c2nn(C)c3c2CS(=O)(=O)c2ccccc2-3)cc(OC)c1 | 68%
CCOc1cc(CNc2ccc(O)cc2)cc(Br)c1OCc1ccccc1 | 3% (active)
CCOC(=O)N1CCC(NC(=O)c2c(C)nn(-c3cccc(C)c3)c2-n2cccc2)CC1 | 89%
Cc1ccc(C)c(N2CCN(C(=O)C3CCN(Cc4nc(-c5cccc(Cl)c5)oc4C)CC3)CC2)c1 | 47%
CCCCCC(=O)N1c2ccccc2C(C)(c2ccccc2)CC1(C)C (centres undefined) | -2% (active)
O=C(Nc1cccc(F)c1)C1CCN(c2nc3ccccc3nc2C(F)(F)F)CC1 | 83%

Structure (SMILES) | survival
CCCCNS(=O)(=O)c1ccc(N2CCCCS2(=O)=O)cc1 | 66%
CCCSc1ncc(Cl)c(C(=O)Nc2sc3c(c2C(=O)OC)CCCC3)n1 | 53%
COC(=O)c1ccccc1NC(=O)Cn1c(=O)cc(-c2ccccc2)c2c(C)nn(C)c21 | 89%
COC(=O)c1ccc(-c2nc(-c3ccc(OC)c(OC)c3)no2)cc1 | 64%
COc1ccccc1N1CCN(c2ncnc3c2cnn3-c2cc(Cl)ccc2C)CC1 | 124%
Cc1ccc(CCNC(=O)c2c(C)nn(-c3ccc(F)cc3)c2-n2cccc2)cc1 | 67%
COc1ccccc1C(=O)Nc1ccc(OCc2cc(=O)n3ccc(C)cc3n2)cc1 | 89%
Cc1cc(Br)ccc1NC(=O)C1(S(=O)(=O)c2ccc(Cl)cc2)CC1 | 62%
Cn1c(=O)c2c(-c3ccccc3)n3c(c2n(C)c1=O)C(c1ccco1)Nc1ccccc1-3 (centres undefined) | 77%
COCCCNC(=O)c1ccc(Cn2c(=O)c3cccn3c3cccnc32)cc1 | 70%
COc1ccc(NC(=O)CC2Nc3cccc4cccc(c34)NC2=O)cc1 (centres undefined) | 41% (active)
Nc1c(C(=O)Nc2cccc(F)c2)sc2nc(-c3cccs3)ccc12 | 69%
Cc1cc(Cl)ccc1OCC(=O)N(Cc1ccc(N(C)C)cc1)C1CCS(=O)(=O)C1 (centres undefined) | 39% (active)
O=C(c1cccnc1)N1CCN(CCN2C(=O)C3C4C=CC(C4)C3C2=O)CC1 (centres undefined) | 89%
CCOC(=O)C(C)Nc1ncnc2onc(C)c12 (centres undefined) | 53%
COc1cc(OC)c(NS(=O)(=O)c2c(C)nc3sc(C)cn3c2=O)cc1Cl | 65%
Cc1c(NC(=O)Nc2ccc(Cl)c(C(F)(F)F)c2)c(=O)n(-c2ccccc2)n1C | 124%
O=C1CC(Sc2ncccc2C(=O)O)C(=O)N1 (centres undefined) | 95%
Cc1cc(C)n(-c2nc3cc(Cl)ccc3nc2N2CCN(c3cccc(C)c3C)CC2)n1 | -6% (active)
O=C(Cn1ncc2c3ccccc3n(Cc3ccc(Cl)cc3)c2c1=O)N1CCCCCC1 | 84%
CC(=O)OCc1cnc(C)c2oc(=O)c(C(=O)Nc3ccc(C)cc3Cl)cc12 | 128%
N#Cc1c(/N=C/N2CCCCC2)sc2c1CCCC2 | 80%
CCN1C(=O)C2(c3ccccc31)c1c(oc3ccc(C)cc3c1=O)C(=O)N2CCCOC(C)C (centres undefined) | 49%
Cc1cccc(-n2nc(C)c(C(=O)N3CCN(c4ccccc4)CC3)c2-n2cccc2)c1 | 66%

Structure (SMILES) | survival
OCCN(CCO)CC(O)Cn1c2ccc(Br)cc2c2cc(Br)ccc21 (centres undefined) | 2% (active)
CCCCOc1ccc(NC(=O)CS(=O)CC(=O)Nc2ccc(OC)cc2)cc1 (centres undefined) | 84%
CCNS(=O)(=O)c1cccs1 | 96%
CC1CCC2(CC1)Nc1ccccc1S2 (centres undefined) | 105%
CCOC(=O)C1CCN(C(=O)CSc2c3c(nc4ccc(Cl)cc24)CCCC3)CC1 | 39% (active)
Cc1noc(C)c1S(=O)(=O)N(CC(=O)Nc1ccc(C(F)(F)F)cc1)c1ccc(C(C)C)cc1 | 55%
O=C(CSc1ncc2c(n1)-c1ccccc1N(Cc1ccccc1)S2(=O)=O)Nc1ccccc1 | -5% (active)
CCOc1ccc(CCNC(=O)CCCc2nnc3n(C)c(=O)c4sccc4n23)cc1OCC | 93%
Cc1ccc(C)c(N2CCN(S(=O)(=O)c3cnc(N)nc3)CC2)c1 | 86%
Cc1ccc(CNC(=O)c2nn(-c3ccc(Cl)cc3)nc2CO)cc1 | 94%
CCOc1ccc2nc(NC(=O)c3cc(=O)c4cc(C)cc(C)c4o3)sc2c1 | 85%
CCOc1cc(Cl)c(S(=O)(=O)n2ccnc2)cc1Cl | 73%
Cc1cccc(Nc2nc3nonc3nc2Nc2cccc(C)c2C)c1C | 66%
Cc1cc(C)cc(OCC(=O)N(Cc2ccc(Cl)cc2)C2CCS(=O)(=O)C2)c1 (centres undefined) | 59%
O=C(CNS(=O)(=O)c1ccc(Br)s1)N1CCN(c2ccc(F)cc2)CC1 | 27% (active)
CCc1cccc(NC(=O)CCc2c(C)nc3c(c2C)c(=O)n(C)c(=O)n3C)c1 | 93%
CC(=O)N1CCc2cc(S(=O)(=O)NC(CC(C)C)C(=O)NCCc3ccccc3)ccc21 (centres undefined) | 78%
CC1(NS(=O)(=O)c2ccccc2)CCS(=O)(=O)C1 (centres undefined) | 98%
COc1ccc(OC)c(NC2=C(c3ccccc3)C(=O)c3ccccc32)c1 | 62%
Cc1ccccc1Cn1cnc2ccccc21 | 77%
COC(=O)c1cc(NC(=O)c2ccc(-c3ccc(Cl)cc3Cl)o2)cc(C(=O)OC)c1 | 53%
CCOc1ccc(NC(=O)CSc2c3c(nc4ccccc24)CCCC3)cc1 | 88%
Cc1ccc2nc(N3CCN(c4cccc(C)c4C)CC3)c3nncn3c2c1 | 39% (active)
CC(C)(C)OC(=O)N1CCC(c2c(C(=O)NC3CCN(Cc4ccccc4)CC3)cnn2-c2ccc(F)cc2F)CC1 | -2% (active)

Structure (SMILES) | survival
Cc1ccc2oc(=O)c3cnn(CC(=O)Nc4cccc(C(F)(F)F)c4)c3c2c1 | 87%
CCOc1cc(C(=O)N(Cc2nc(-c3ccc(C)cc3)no2)C(C)C)cc(OCC)c1OCC | 50% (active)
CCOC(=O)c1ccc(NC(=O)Cn2nc(C)c3nn(-c4ccc(Cl)cc4)c(C)c3c2=O)cc1 | 102%
COc1cccc(C(=O)n2nc(-c3cccnc3)nc2NCc2ccc(F)cc2)c1 | 71%
CCCCOc1ccc(CNC(=O)c2ccc3c(c2)N(C)C(=O)C2CCCCN32)cc1 (centres undefined) | 74%
Cc1ccc(CSc2nc3cccnc3n2Cc2ccc(C(=O)NCCc3cccs3)cc2)cc1 | 135%
Cc1cc(C)c(C(=O)Nc2ccccc2)c(SCC(=O)Nc2ccc(Br)cc2C)n1 | 38% (active)
CCOc1ccc(-n2c(=O)c3c(C)c(C)sc3n(Cc3cc(=O)n4cc(Cl)ccc4n3)c2=O)cc1 | 69%
CCOc1ccc(C(=O)Nc2c(C(=O)c3ccccc3)oc3ccccc23)cc1 | 72%
CCCCS(=O)(=O)c1nc(-c2ccc(Br)cc2)cc(-c2ccccc2)c1C#N | 119%
COc1ccc(NC(c2nnc(-c3ccccc3)o2)c2ccccc2F)cc1Cl (centres undefined) | 59%
CCOc1ccc(CN(C(=O)c2cc(=O)c3cc(C)cc(C)c3o2)C2CCS(=O)(=O)C2)cc1 (centres undefined) | 56%
O=C(CSc1nnc(-c2cccs2)o1)Oc1ccccc1Cl | 81%
Cc1cccc(NC(=O)CSc2nc3ccc(NC(=O)c4ccco4)cc3s2)c1 | 66%
Cc1c(Cl)cccc1-n1ncc(C(=O)N2CCc3ccccc3C2)c1C1CCN(C(=O)OC(C)(C)C)CC1 | 85%
CCNC(=O)C1CCN(c2nc3ccccc3nc2C(F)(F)F)CC1 | 144%
Cc1cccc(/C=C(\C#N)c2nc3ccccc3c(=O)[nH]2)c1 | 91%
COc1ccc(NC(=O)Cn2ncc3c(C)n(Cc4cccc(Cl)c4)c(C)c3c2=O)cc1 | 92%
CN(C)c1ccc(CNC(=O)CN(C)S(=O)(=O)c2ccc3c(c2)c(=O)n(C)c(=O)n3C)cc1 | 97%
Nc1nnc(CCN2C(=O)CSC2=O)s1 | 95%
CCN1CCOC(=O)C1CC(=O)Nc1cc(Cl)ccc1OC (centres undefined) | 50%
O=C(Nc1ccc(F)cc1)C1CCN(S(=O)(=O)c2ccc3c(c2)CCCN3C(=O)C2CCC2)CC1 | 73%

— PubChem BioAssay AID463173 (ICCB-Longwood Screening Facility, Harvard Medical School, 2010)
